Data taken from PubChem BioAssay.

Each compound was assayed against Dickkopf-related protein 1 (Homo sapiens) (UniProt O94907) (assay: small molecules binding DKK1 protein – biochemical, small-molecule microarray, 635 nm fluorescence scan, primary screen (AID 1106;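 also: score merges emission near 667 nm with signal to noise over three replicate slides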)). Details: higher = more signal.
Dickkopf-related protein 1 (Homo sapiens), sequence (O94907 whole entry, looked up): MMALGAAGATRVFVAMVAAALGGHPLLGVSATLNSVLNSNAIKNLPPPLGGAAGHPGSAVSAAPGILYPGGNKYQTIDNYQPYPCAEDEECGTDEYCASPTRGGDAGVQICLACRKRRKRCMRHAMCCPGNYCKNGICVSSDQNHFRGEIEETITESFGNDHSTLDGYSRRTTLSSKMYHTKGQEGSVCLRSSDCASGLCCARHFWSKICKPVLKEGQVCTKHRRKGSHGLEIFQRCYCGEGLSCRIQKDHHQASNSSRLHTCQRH

Row | SMILES | composite z-score
1 | O=C1C2C=CC(C(O)Cc3ccccc3)N(Nc3ccc([N+](=O)[O-])cc3)C2C(=O)N1c1ccccc1 (centres undefined) | -0.0044
2 | CC(C)C[C@@H]1NC(=O)[C@H](CC(C)C)NC(=O)[C@@]23C(=O)N[C@@H](Cc4ccccc4)C2[C@H](C)[C@@]2(C)O[C@H]2C3/C=C/CC/C=C/CNC1=O (some centres undefined) | 1.19
3 | COC(=O)[C@@]1(Cc2ccccc2CN=[N+]=[N-])N=C(c2ccc(OCCCO)cc2)O[C@H]1c1ccccc1N=[N+]=[N-] | -0.608
4 | CCOC(=O)C[C@H]1[C@H](OC(=O)Cc2ccc3c(c2)OCO3)[C@@H](NC(=O)c2ccc3ccccc3c2)c2cc(OCCCO)ccc2N1C(=O)Cc1ccc(OC)cc1 | 0.435
5 | C[N+](C)(C)CCCCNC(=O)[C@H]1C[C@H]2C(=O)NCC(=O)N2[C@H]1c1cccc(OCCO)c1 | 1.84
6 | C=C(/C(=C/C[C@@H](OC(=O)c1ccncc1)c1ccc(CO)o1)c1cnc2ccccc2c1)C(C)C | 0.574
7 | CCCNC(=O)[C@@]1(Sc2ccc(C)cc2)CC(=O)N(Cc2ccccc2Cl)[C@@H]1c1ccc(CO)cc1 | 1.22
8 | COC(=O)Cn1c(C(=O)N2CCCC2)cc2c1C[C@H]1CN(C(=O)c3ccccc3)[C@@](Cc3ccccc3)(C(=O)OC)[C@@H]21 | -0.837
9 | NC(=O)NCC#Cc1ccc2c(c1)[C@]1(C(=O)N2)[C@H](C(=O)N2CCCCCCC2)[C@H]2C(=O)O[C@H](c3ccccc3)[C@H](c3ccccc3)N2[C@@H]1c1ccccc1OCCO | 2.26
10 | Cc1ccc(S[C@]2(C(=O)NCCCN(C)C)CC(=O)N(C3CCCCC3)[C@@H]2c2ccc(CO)cc2I)cc1 | -0.256
11 | CCN1C(C)=C(C(=O)OC)[C@@H](c2ccccc2)N2C(=O)[C@@]3(C(=O)OC)O[C@@]12[C@@H]1C(=O)N(C)C(=O)[C@@H]13 | 1.1
12 | CO[C@H]1COC(=O)[C@H](C)NC(=O)CC=C[C@@H](C)[C@H](NS(=O)(=O)c2ccc(C)cc2)COC(=O)CC=C[C@@H]1C | 0.979
13 | Cc1ccc(S(=O)(=O)N[C@H]2COC(=O)CC=C[C@H](C)COC(=O)N[C@@H](C)C(=O)CC=C[C@@H]2C)cc1 | 2.08
14 | CN1C2C=C(c3ccc(CO)cc3)C(C3C(=O)N(C(N)=O)C(=O)C32)C1c1cccs1 (centres undefined) | -0.72
15 | CCCC=C(CCC)[C@@H](NS(=O)(=O)c1ccc(C(F)(F)F)cc1)c1ccc(-c2ccccc2)cc1 | -0.112
16 | CO[C@H]1COC(=O)[C@@H](C)NC(=O)CC=C[C@@H](C)[C@H](OC)COC(=O)CC=C[C@@H]1C | 1.2
17 | C=CCC(OC(C)=O)[C@@H]1[C@@H](N(Cc2cc3ccccc3o2)C(=O)Cc2ccc(F)cc2)c2cc(OCCCO)ccc2N1C(=O)c1ccc(-c2ccccc2)cc1 (some centres undefined) | 0.0578
18 | Cc1ccc(N2C(=O)c3ccccc3[C@@H](C(=O)NCc3ccccc3)[C@@H]2c2ccc(CO)cc2)nc1 | 0.251
19 | CCCC[C@@H]1C[C@H]1[C@@H](NC(=O)c1ccccc1)c1ccccc1C(F)(F)F | -0.521
20 | CN1C(=O)C2C=CC(C(O)c3ccc(N(C)C)cc3)N(Nc3ccc([N+](=O)[O-])cc3[N+](=O)[O-])C2C1=O (centres undefined) | 0.137
21 | O=C1C2C=CC(C(O)C#Cc3ccccc3)N(Nc3ccccc3)C2C(=O)N1c1ccccc1 (centres undefined) | -0.572
22 | Cc1ccc(S[C@]2(C(=O)NCCN3CCOCC3)CC(=O)N(C3Cc4ccccc4C3)[C@@H]2c2ccc(CO)cc2I)cc1 | -0.408
23 | O=C1O[C@@H](c2ccccc2)[C@@H](c2ccccc2)N2[C@@H](c3ccc(O)cc3)[C@]3(C(=O)Nc4ccccc43)[C@@H](C(=O)N3CCN(c4ncccn4)CC3)[C@H]12 | -0.21
24 | C=CC[C@]1(C(=O)NCC(O)CO)N=C(c2ccc(OCCCO)cc2)O[C@H]1c1ccccc1 (some centres undefined) | -0.296
25 | CC[C@@H]1C=C(C(=O)O)[C@H](c2ccccc2)N1S(=O)(=O)c1ccc([N+](=O)[O-])cc1 | -0.538
26 | CN1CCC(CCCO)=CC1C1CC1 (centres undefined) | 0.293
27 | C=CC[C@]1(C(=O)N2CCCCC2)N=C(c2ccc(OCCCO)cc2)O[C@H]1c1ccccc1N=[N+]=[N-] | -0.0913
28 | COc1cccc([C@@H]2[C@@H](C)CC[C@H]3C(=O)N4[C@H](c5cccc(OC)c5)[C@@H](C)CC[C@H]4C(=O)N23)c1 | 0.558
29 | COCCOC(=O)N1C(=O)[C@@]2(c3cc(C#CC4=CCCCC4)ccc31)[C@H](c1ccc(O)cc1)N1[C@H](c3ccccc3)[C@H](c3ccccc3)OC(=O)[C@H]1[C@@H]2C(=O)N1CCCCCCC1 | 0.948
